Consider 1 molecule from PubChem BioAssay AID540357 (National Center for Advancing Translational Sciences (NCATS), 2011).

The structures appear in SMILES notation. The source made the active and inactive calls.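 Rule for the calls: active = compounds whose fitted potency in the phosphatase confirmation test is under 20 µM; inconclusive = potency fitted but weaker than 20 µM; inactive = no potency could be fitted.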

The test deals with Protein phosphatase EYA2 (Homo sapiens) (UniProt O00167). Kind of test: Inhibitors of Eya2ED: Hit Confirmation in Malachite Green Secondary Assay. As to conditions: phosphopeptide, malachite green absorbance. An excerpt: The Eya proteins (Eya1-4) were originally identified as essential co-activators of the Six1 transcription factor. […] Knockdown of Six1 decreases cancer cell proliferation and metastases in several different cancer models. […] A fluorescence-based HTS assay has been perfomed against the Molecular Libraries Small Molecule Repository (MLSMR) and has the AID 488837 in this database. In order to confirm the hits obtained from the primary screen several follow-up screens have been/will be carried out. This secondary screen uses a different substrate and a different detection method and will help eliminate false positives obtained from the primary screen. More specifically, this assay measures phosphatase activity by measuring inorganic phosphate, the product of the hydrolysis of the phosphate group on the protein substrate. The inorganic phosphate is detected with malachite green, which in strongly acid conditions, produces a complex which is green and is detected by absorbance. NIH Chemical Genomics Center [NCGC] NIH Molecular Libraries Probe Centers Network [MLPCN] MLPCN Grant: DA030559-01 Assay Submitter (PI): Rui Zhao, University of Colorado, Denver
Protein phosphatase EYA2 (Homo sapiens), sequence (O00167 whole entry, looked up): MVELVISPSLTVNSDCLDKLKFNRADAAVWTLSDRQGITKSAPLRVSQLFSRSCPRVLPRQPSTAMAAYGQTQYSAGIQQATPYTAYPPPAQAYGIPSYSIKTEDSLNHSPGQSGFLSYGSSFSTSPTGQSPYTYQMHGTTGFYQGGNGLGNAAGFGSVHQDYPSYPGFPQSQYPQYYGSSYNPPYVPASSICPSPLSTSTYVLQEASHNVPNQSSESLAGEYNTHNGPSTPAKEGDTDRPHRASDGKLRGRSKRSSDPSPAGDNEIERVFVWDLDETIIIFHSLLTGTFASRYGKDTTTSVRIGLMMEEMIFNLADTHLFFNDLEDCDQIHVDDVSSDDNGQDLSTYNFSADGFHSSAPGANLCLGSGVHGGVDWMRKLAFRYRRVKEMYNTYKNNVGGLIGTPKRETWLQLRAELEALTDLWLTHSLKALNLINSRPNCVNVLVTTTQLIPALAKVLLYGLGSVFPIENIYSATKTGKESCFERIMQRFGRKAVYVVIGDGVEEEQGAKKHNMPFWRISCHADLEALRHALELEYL
Phospatase assay (25ul) was carried out in transparent, 96-well, half-area microplates. […] After 20 minute incubation at room temperature, the absorbance was read at 620nm using a Spectramax PLUS 384 plate reader by Molecular Devices. […]
Regarding `CCNC(=S)NNC(=O)c1csc2ccccc12`, the Potency is 16.8 µM (active).
